Results reported in PubChem BioAssay (NCI).
This is part of a sample that, as a whole, favours compounds with a hit. Of some 79,000 tested, about 15% had one in any assay. Rule as the data show it: active = growth inhibition above about 70%; inactive = the rest.

Tests used:
[1] = NCI Yeast Anticancer Drug Screen. Data for the rad50 strain (AID 155);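 also: 0% = growth of vehicle-only cultures of the same strain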; conditions: S. cerevisiae rad50 strain growth inhibition; at 50.0 µM; hits give high values
How it was run: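 Relative growth inhibition (compound vs vehicle) was measured in yeast with a defined repair-gene alteration.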

[2] = NCI Yeast Anticancer Drug Screen. Data for the mec2-1 strain (AID 157); conditions: S. cerevisiae mec2-1 strain, at 50.0 µM, hits give high values
How it was run: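 Yeast mec2-1 mutant treated with compound. Readout: growth inhibition vs vehicle controls.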

[3] = NCI Yeast Anticancer Drug Screen. Data for the sgs1 mgt1 strain (AID 161);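 also: 0% = growth of cultures given vehicle only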; conditions: S. cerevisiae sgs1 mgt1 strain, at 50.0 µM, hits give high values
How it was run: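 Test agents were incubated with a DNA-repair-mutant yeast strain. Growth was then read and compared against vehicle-treated controls.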

[4] = NCI Yeast Anticancer Drug Screen. Data for the cln2 rad14 strain (AID 165);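 also: 0% = growth equal to vehicle treated cultures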; conditions: S. cerevisiae cln2 rad14 strain, at 50.0 µM, hits give high values
How it was run: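 cln2 rad14 yeast strain; compound exposure; growth inhibition read vs vehicle controls.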

[5] = NCI Yeast Anticancer Drug Screen. Data for the bub3 strain (AID 167); conditions: S. cerevisiae bub3 mutant strain, at 50.0 µM, hits give high values
How it was run: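 Screening used yeast with an engineered genetic alteration affecting cell cycle control. Compound-exposed cultures were compared with vehicle cultures, and reduced growth was taken as inhibition.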

[6] = NCI Yeast Anticancer Drug Screen. Data for the mlh1 rad18 strain (AID 175); conditions: S. cerevisiae mlh1 rad18 strain growth inhibition; at 50.0 µM; hits give high values
How it was run: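 Yeast w/ defined DNA-repair lesions; compound exposure; growth vs vehicle controls → % inhibition.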

Measured: growth inhibition

O=C1c2ccccc2C2(O)Oc3cccc(O)c3C12O (centres undefined)
inactive: [1] 6.45% | [2] 4.55% | [3] -2% | [4] -14.9% | [5] 2.85% | [6] 49.9%

O=C(C[n+]1cccc(CO)c1)c1ccc(-c2ccc(C(=O)C[n+]3cccc(CO)c3)cc2)cc1
inactive: [1] 22.8% | [2] 5.35% | [3] 31.7% | [4] -4.7% | [5] -1.7% | [6] 11.7%

COc1ccc(OC)c2c1CCCC2
inactive: [1] -8.4% | [2] -5.95% | [3] -1.65% | [4] -7.35% | [5] 0.95% | [6] 7.1%

CC(C)CC(O)C(C)C (centres undefined)
inactive: [1] -18.3% | [2] -15.8% | [3] 0.15% | [4] 31.3% | [5] -6.8% | [6] 1.35%

N=C(N)SCCSC(=N)N
inactive: [1] -13.5% | [2] -8.4% | [3] -30.6% | [4] 9.7% | [5] -16.4% | [6] 12.9%

CCN(CC)CCCC#N
inactive: [1] -5.25% | [2] 4.7% | [3] -8.8% | [4] -13% | [5] -2.6% | [6] -2.85%

CCC(C)c1cc(C(C)(C)C)cc(-n2nc3ccccc3n2)c1OS(=O)(=O)c1cccc(N)c1 (centres undefined)
inactive: [1] -4.4% | [2] -27.1% | [3] -12.8% | [4] 2.7% | [5] -16.9% | [6] -22%

CC(C)(C)CNC(=S)Nc1ccccc1
inactive: [1] 3.45% | [2] 2.6% | [3] 3.4% | [4] 3.55% | [5] -2.05% | [6] 10%

C1CCN=C(N2CCCCCC2)CC1
inactive: [1] -16.9% | [2] -4.2% | [3] -5.8% | [4] -33% | [5] 13.6% | [6] -6.25%

CSC1NN=C(CCC(=O)Nc2ccc(C)cc2)O1 (centres undefined)
inactive: [1] -37.7% | [2] 5.25% | [3] 13% | [4] -21.1% | [5] -3.8% | [6] 12.9%

CNC(=O)SCC(N)C(=O)O (centres undefined)
inactive: [1] 1.25% | [2] -4.85% | [3] -8.3% | [4] -16.4% | [5] -0.9% | [6] 2%

Clc1ccc(N=Cc2ccccc2)cn1
inactive: [1] -13.6% | [2] 22.1% | [3] 37% | [4] -14.4% | [5] 6.55% | [6] 47.4%

COC(=O)C(CNc1ccc(S(N)(=O)=O)cc1)=[N+]=[N-]
inactive: [1] 7.4% | [2] 13.3% | [3] 0.95% | [4] -12.8% | [5] 6.25% | [6] 11.2%

CCO/C=N/n1c(C(=O)NCCCOC)nc2ccccc2c1=O
inactive: [1] -6.25% | [2] -20.3% | [3] 7.4% | [4] -5.6% | [5] 4.9% | [6] 1.75%

CCOC(=O)c1nnc(-c2ccccc2)nc1Cl
inactive: [1] -2.55% | [2] 3.45% | [3] 0.15% | [4] -12.9% | [5] 3.7% | [6] 4%

CCCCCCCCCCCCSSC(=S)OC(C)C
inactive: [1] 46.7% | [2] 37.7% | [3] 45.5% | [4] 16.9% | [5] 43.6% | [6] 44.5%

c1cc2c3c(cc4c(c3c1)CCCC4)CC2
inactive: [1] -6.95% | [2] -20.9% | [3] -12.9% | [4] -23.6% | [5] 5.45% | [6] -4.75%

O=C1CC(C(=O)O)C(C(Cl)(Cl)Cl)O1 (centres undefined)
inactive: [1] -18.9% | [2] -26.4% | [3] 1.8% | [4] -22.7% | [5] -6.7% | [6] -1.2%

Cc1cc(Cl)c(Cl)cc1NC(=O)c1ccccc1Cl
inactive: [1] 1.55% | [2] -11.3% | [3] 4% | [4] -9.25% | [5] 8.9% | [6] -5.25%

CC(=O)Nc1c(C)n(C)n(-c2ccccc2)c1=O
inactive: [1] -2.45% | [2] -12.7% | [3] 23.4% | [4] 31.1% | [5] 17.6% | [6] 13.6%

COc1ccccc1C(O)(c1ccccc1OC)C1(O)CCCCC1
inactive: [1] -10.2% | [2] -2% | [3] -5% | [4] 13.8% | [5] -0.1% | [6] 1.15%

CC(=O)c1ccc2ccccc2c1
inactive: [1] 24.4% | [2] 7.8% | [3] 4.3% | [4] 2.75% | [5] -0.1% | [6] 16.2%

C[C@H](CCC(=O)NCC(=O)O)[C@H]1CC[C@H]2[C@@H]3[C@H](O)C[C@@H]4C[C@H](O)CC[C@]4(C)[C@H]3CC[C@]12C
inactive: [1] 14.2% | [2] -13.4% | [3] 0.15% | [4] 4.05% | [5] -0.3% | [6] 6.5%

CC(C)CSc1nc2ccc(N=Cc3ccccc3O)cc2s1
inactive: [1] -29.4% | [2] -5.5% | [3] -11.3% | [4] -13% | [5] 8.75% | [6] -17.3%

CC(C)c1cc(C(C)C)c(S(=O)(=O)N/N=C2\CC3CCC2(C)C3(C)C)c(C(C)C)c1 (centres undefined)
inactive: [1] -8.7% | [2] -16.9% | [3] -13.3% | [4] -4.35% | [5] -54.5% | [6] 0.65%

NC(=O)c1nc(C2OC(CO)C(O)C2O)cs1 (centres undefined)
inactive: [1] -0.7% | [2] -1.2% | [3] -2.25% | [4] -27.9% | [5] 6.75% | [6] 0.15%

N#CCc1ccc(C(C#N)C(=O)CCC(=O)C(C#N)c2ccc(CC#N)cc2)cc1 (centres undefined)
inactive: [1] 11.7% | [2] 11.3% | [3] -13.1% | [4] 34.1% | [5] -0.3% | [6] 22.1%

Nc1c(N2CCCCC2)c(=O)nc2[nH]/c(=C\c3ccco3)c(=O)n12
inactive: [1] 5.45% | [2] -26.1% | [3] 10.9% | [4] -21.4% | [5] 8.8% | [6] -7.6%

CCn1c(C)nc2ccccc21
inactive: [1] -12.7% | [2] -6.55% | [3] 2.5% | [4] -0.5% | [5] -16.1% | [6] 1.5%

O[C@]12c3ccccc3C1CCCCC2N1CCOCC1 (some centres undefined)
inactive: [1] -15.8% | [2] -41% | [3] -61% | [4] -8.45% | [5] -24.1% | [6] -35.4%

COc1ccc(C2(C(OC)OC)NC(=O)NC2=O)cc1 (centres undefined)
inactive: [1] -26.8% | [2] -4.1% | [3] -8.8% | [4] 35.4% | [5] -0.7% | [6] -8.85%

C/C(N=NS(=O)(=O)c1ccccc1)=C1\C=CC=CN1O
inactive: [1] -7.9% | [2] -1.5% | [3] -4.55% | [4] 2.5% | [5] 12.9% | [6] -9%

O=C(NO)/C(CC(=O)c1ccc(O)cc1O)=N\O
inactive: [1] 4.05% | [2] -5.5% | [3] -8.65% | [4] -0.7% | [5] -11.2% | [6] 16.9%

O=c1[nH]cnc2c1ncn2CCCCO
inactive: [1] -0.15% | [2] -5.25% | [3] 1.6% | [4] 2.7% | [5] -0.05% | [6] 10.4%

C[C@@H]1CC[C@@]2(C)C(C(=O)O)=CCCC2[C@@]1(C)CC(=O)c1ccoc1 (some centres undefined)
inactive: [1] -11.9% | [2] -8.55% | [3] -36.1% | [4] -17.1% | [5] -42.5% | [6] -35.2%

OCCO
inactive: [1] -26.4% | [2] -24.1% | [3] -49.3% | [4] -31.6% | [5] -32% | [6] -30.6%

CCOC(=O)/C=C/C(=O)N1CCN(C(=O)/C=C/C(=O)OCC)C(C)C1 (centres undefined)
inactive: [1] -3.3% | [2] -40.8% | [3] -6.7% | [4] 4.25% | [5] -41.5% | [6] -15.9%

CC1(O)CC2C=CC1CC2 (centres undefined)
inactive: [1] 9.65% | [2] 7.15% | [3] 4.6% | [4] 4% | [5] 9.55% | [6] 13.8%

O=[N+]([O-])c1ccc(Sc2cccs2)c([N+](=O)[O-])c1
inactive: [1] -12.8% | [2] 28.9% | [3] 18.9% | [4] 4.1% | [5] 13.9% | [6] 57%
